# Experimental data as given in PubChem BioAssay (NCATS).
# Several values for one entry are separate records, joined by “and”; a condition that tells them apart may be missing. Equal entries are not always repeated. Results filed as inconclusive are left out. Activity calls are given as the source filed them. The call rests on the fitted dose curve; in most records, active means well fitted curve in the direction sought with a large enough effect; inconclusive means small, poorly fitted or top-dose-only effect, or another doubt; inactive means no such curve, though single readings can be large; an effect the other way counts as inactive or inconclusive.
# Tested on: not listed separately
# Assay: qHTS Assay for Lipid Storage Modulators (AID 1519)
# Conditions: Drosophila S3 cells, BODIPY lipid droplet/cell ratio, laser cytometry; measured here: lipid channel max response; cells loaded with oleic acid
# Method in brief: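 Cells seeded at 5,000 per well were treated with compounds over a concentration series and loaded with oleic acid (400 uM, as added). Lipid droplet fluorescence (488 nm excitation, 500-530 nm channel) was read by laser-scanning cytometry and normalized to 20 uM Triacsin C.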
row,SMILES,max response
1,CCC(=O)O[C@H]1CC[C@H]2[C@@H]3CCC4=CC(=O)CC[C@]4(C)[C@H]3CC[C@]12C,3.14%
2,Cc1ccc(N=CN(C)C=Nc2ccc(C)cc2C)c(C)c1,26.2%
3,NC(N)=NC(=O)c1nc(Cl)c(N)nc1N,15.3% and 5.93% and 17.9%
4,O=C(O)c1nn(Cc2ccc(Cl)cc2Cl)c2ccccc12,43.5%
5,O=C1CC2(CCCC2)CC(=O)N1CCCCN1CCN(c2ncccn2)CC1,-24.8% and -67.1%
6,Cc1cc(C(C)(C)C)cc(C)c1CC1=NCCN1,3.95% and 14.5%
7,CC[n+]1c(-c2ccccc2)c2cc(N)ccc2c2ccc(N)cc21,6.23%
8,CC(N)C(=O)OC(C)(C)Cc1ccc(Cl)cc1 (centres undefined),18.3%
9,C[C@H](N)[C@H](O)c1ccc(O)c(O)c1,-13.5%
10,CCCCCCCCC(=O)NCc1ccc(O)c(OC)c1,3.12% and 22.1%
11,CC(C)[N+](C)(CCC(C(N)=O)(c1ccccc1)c1ccccc1)C(C)C,-9.77% and 16.5%
12,CCCC(C)C1(CC)C(=O)N=C(S)NC1=O (centres undefined),1.05%
13,Clc1ccc(C(OCCN2CCCCC2)c2ccccc2)cc1 (centres undefined),25.9%
14,COC(=O)C1=CCCN(C)C1,21.3% and 16.2% and -73.3%
15,O=C(NC(=O)c1c(F)cccc1F)Nc1cc(Cl)c(OC(F)(F)C(F)C(F)(F)F)cc1Cl (centres undefined),-17.8%
16,CCNc1nc(Cl)nc(NCC)n1,16.8%
17,CN1[C@@H]2CC[C@H]1CC(OC(=O)c1cc(Cl)cc(Cl)c1)C2 (some centres undefined),27.7%
18,CN(C)C(=O)Oc1cccc([N+](C)(C)C)c1,2.57% and 1.95%
19,COc1ccc(C(=O)N2CCCC2=O)cc1,19.3%
20,c1ccc2nc(N3CCNCC3)ccc2c1,-9.05% and 14.3% and 11.9%
21,CNC(=O)Oc1ccc2c(c1)[C@]1(C)CCN(C)[C@@H]1N2C,-15.5%
22,OC(c1ccccc1)(c1ccccc1)C1CCNCC1,-6.81%
23,CCCCCCCCCCCCCCCC[n+]1ccccc1,-114%
24,O=C(CCCN1CCC(n2c(=O)[nH]c3ccccc32)CC1)c1ccc(F)cc1,-3.11%
25,Clc1ccc(CO/N=C(\Cn2ccnc2)c2ccc(Cl)cc2Cl)c(Cl)c1,5.32%
26,Clc1ccc(CSC(Cn2ccnc2)c2ccc(Cl)cc2Cl)cc1 (centres undefined),12.4%
27,COC(=O)C1=C(C)NC(C)=C(C(=O)OC)C1c1ccccc1[N+](=O)[O-],-15.8% and -7.21%
28,NC(=O)CN1CCCC1=O,-4.04% and 22.9%
29,COc1ccc(CN2CCNCC2)c(OC)c1OC,-8.59%

# Biological target: DNA repair nuclease/redox regulator APEX1 (Homo sapiens) (UniProt P27695)
# Sequence (P27695 whole entry, looked up): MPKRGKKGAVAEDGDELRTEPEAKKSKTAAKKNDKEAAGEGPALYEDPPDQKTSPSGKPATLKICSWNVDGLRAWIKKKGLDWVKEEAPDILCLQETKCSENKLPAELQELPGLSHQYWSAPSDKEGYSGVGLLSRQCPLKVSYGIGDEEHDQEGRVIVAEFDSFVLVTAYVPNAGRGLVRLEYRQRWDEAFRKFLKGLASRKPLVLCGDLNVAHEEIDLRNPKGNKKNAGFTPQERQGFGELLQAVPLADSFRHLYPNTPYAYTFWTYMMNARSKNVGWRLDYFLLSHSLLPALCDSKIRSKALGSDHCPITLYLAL
# Assay: qHTS Validation Assay for Inhibitors of the Human Apurinic/apyrimidinic Endonuclease 1 (APE1) (AID 1705;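 further: TAMRA fluorescence gain over two minutes as APE1 cuts a quenched THF abasic duplex; on the % scale 0 is the no-effect control and ±100 the full control effect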)
# Conditions: purified APE1 endonuclease activity, fluorescence, titration; series mostly up to 57.1 µM
# Method in brief: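 Endonuclease activity of human APE1 is followed as dequenching when the enzyme incises a tetrahydrofuran abasic site in a short duplex labelled 5'-TAMRA/3'-BHQ-2 (50 nM final), after 15 min enzyme–compound preincubation at room temperature.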
row,SMILES,outcome
1,CC[C@H]1CN2CCc3cc(OC)c(OC)cc3[C@@H]2C[C@@H]1C[C@H]1NCCc2cc(OC)c(OC)cc21,inactive
2,O=C(O)c1nn(Cc2ccc(Cl)cc2Cl)c2ccccc12,inactive
3,CC(N)C(=O)OC(C)(C)Cc1ccc(Cl)cc1 (centres undefined),inactive
4,CCCCCCCCC(=O)NCc1ccc(O)c(OC)c1,inactive
5,COC(=O)C1=CCCN(C)C1,inactive
6,COc1ccc(C(=O)N2CCCC2=O)cc1,inactive
7,c1ccc2nc(N3CCNCC3)ccc2c1,inactive
8,NC(=O)CN1CCCC1=O,inactive

# Tested on: not listed separately
# Assay: Counterscreen for APE1 Inhibitors: Fluorescent Dye Displacement Validation Assay (AID 1707);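 further: plate controls were ThO with dsDNA and no compound for no effect and ThO without dsDNA for full effect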
# Conditions: fluorescent dye displacement from DNA; series mostly up to 57.1 µM
# From the text: In order to distinguish true inhibitors of DNA-processing enzymes from promiscuous DNA-binding compounds among screening assay hits, we developed a homogeneous and miniaturized assay based on fluorescent dye displacement test as originally described by Tse and Boger (Accounts of Chemical Research (2004) 37: 61-69). The assay is based on the strong enhancement of fluorescence when Thiazole Orange (ThO) binds to double-stranded DNA: conversely, in the presence of a DNA-binding compound, Thiazole Orange is displaced from the DNA and its fluorescence is reduced.
# Buffer. 50 mM Tris-HCl (pH7.5) containing 50mM NaCl, 2 mM MgCl2, and 0.01% Tween-20.
# Buffer containing 250 nM ThO in columns 3 and 4 as negative control (no dsDNA).
# Reaction mixture: 250 nM ThO and 50 nM dsDNA at final concentration dispensed throughout the plate: in columns 1, 2, 5-48. Column 1 is neutral (100% activity).
# 5''TAMRA- TC ACC FTC GTA CGA CTC
# 3'' AG TGG GAG CAT GCT GAG
# where F denotes tetrahydrofuran.
# Control: Pintool transfer of control compound WB64 (W4761, Sigma-Aldrich) to column 2 of all assay plates as a two-fold 16-point dilution in duplicate (concentration range 5.75 uM - 0.175 nM).
# Four uL of reaction mixtures were dispensed to 1536-well Greiner black solid bottom plates. Compounds (23 nL) were transferred […] in order to measure the endpoint fluorescence using 480 nm excitation and 540 nm emission fluorescence protocol.
row,SMILES,outcome
1,O=C(O)c1nn(Cc2ccc(Cl)cc2Cl)c2ccccc12,inactive
2,CC(N)C(=O)OC(C)(C)Cc1ccc(Cl)cc1 (centres undefined),inactive
3,CCCCCCCCC(=O)NCc1ccc(O)c(OC)c1,inactive
4,COC(=O)C1=CCCN(C)C1,inactive
5,COc1ccc(C(=O)N2CCCC2=O)cc1,inactive
6,c1ccc2nc(N3CCNCC3)ccc2c1,inactive
7,NC(=O)CN1CCCC1=O,inactive

# Biological target: Endonuclease 4 (Escherichia coli (strain K12)) (UniProt P0A6C1)
# Assay: Counterscreen for APE1 Inhibitors: qHTS Validation Assay for Inhibitors of Endonuclease IV (AID 1708); further: on the % scale 0 is the no-effect control and ±100 the full control effect
# Conditions: E. coli endonuclease IV, DNA cleavage fluorescence; series mostly up to 57.1 µM
# Method in brief: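 2 nM enzyme was preincubated with compounds for 15 min at room temperature in 50 mM Tris-HCl pH 7.5, 50 mM NaCl, 2 mM MgCl2, 1 mM DTT, 0.01% Tween-20. 50 nM THF-abasic TAMRA/BHQ-2 duplex substrate started the reaction.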
row,SMILES,outcome
1,O=C(O)c1nn(Cc2ccc(Cl)cc2Cl)c2ccccc12,inactive
2,Cc1cc(C(C)(C)C)cc(C)c1CC1=NCCN1,inactive
3,COC(=O)C1=CCCN(C)C1,inactive
4,COc1ccc(C(=O)N2CCCC2=O)cc1,inactive
5,NC(=O)CN1CCCC1=O,inactive

# Tested on: not listed separately
# Assay: qHTS for differential inhibitors of proliferation of Plasmodium falciparum line 7G8 (AID 1815);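 further: parasite growth measured after three days of incubation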; further: potency means the concentration at half of the fitted maximal effect
# Conditions: Plasmodium falciparum 7G8 proliferation inhibition; series mostly up to 28.7 µM
row,SMILES,Potency
1,C[N+](C)(C)CCCCCCCCCC[N+](C)(C)C,5.01 µM (active)
2,CC[C@H]1CN2CCc3cc(OC)c(OC)cc3[C@@H]2C[C@@H]1C[C@H]1NCCc2cc(OC)c(OC)cc21,0.126 µM (active)
3,O=C(O)c1nn(Cc2ccc(Cl)cc2Cl)c2ccccc12,inactive
4,O=C1CC2(CCCC2)CC(=O)N1CCCCN1CCN(c2ncccn2)CC1,10 µM (active)
5,Cc1cc(C(C)(C)C)cc(C)c1CC1=NCCN1,7.94 µM (active)
6,CC(N)C(=O)OC(C)(C)Cc1ccc(Cl)cc1 (centres undefined),5.62 µM (active)
7,CCCCCCCCC(=O)NCc1ccc(O)c(OC)c1,inactive
8,COC(=O)C1=CCCN(C)C1,inactive
9,COc1ccc(C(=O)N2CCCC2=O)cc1,inactive
10,c1ccc2nc(N3CCNCC3)ccc2c1,7.94 µM (active)
11,CNC(=O)Oc1ccc2c(c1)[C@]1(C)CCN(C)[C@@H]1N2C,5.01 µM (active)
12,NC(N)=N/N=C/c1c(Cl)cccc1Cl,11.2 µM (active)
13,NC(=O)CN1CCCC1=O,inactive

# Tested on: not listed separately
# Assay: qHTS for differential inhibitors of proliferation of Plasmodium falciparum line GB4 (AID 1816);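 further: parasite growth measured after 72 h incubation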; further: potency means the concentration at half of the fitted maximal effect
# Conditions: Potency: Plasmodium falciparum GB4 proliferation inhibition; series mostly up to 28.7 µM
row,SMILES,Potency
1,C[N+](C)(C)CCCCCCCCCC[N+](C)(C)C,3.98 µM (active)
2,CC[C@H]1CN2CCc3cc(OC)c(OC)cc3[C@@H]2C[C@@H]1C[C@H]1NCCc2cc(OC)c(OC)cc21,0.0891 µM (active)
3,NC(N)=NC(=O)c1nc(Cl)c(N)nc1N,12.6 µM (active)
4,O=C(O)c1nn(Cc2ccc(Cl)cc2Cl)c2ccccc12,inactive
5,Cc1cc(C(C)(C)C)cc(C)c1CC1=NCCN1,8.91 µM (active)
6,CC(N)C(=O)OC(C)(C)Cc1ccc(Cl)cc1 (centres undefined),1 µM (active)
7,COC(=O)C1=CCCN(C)C1,inactive
8,COc1ccc(C(=O)N2CCCC2=O)cc1,inactive
9,c1ccc2nc(N3CCNCC3)ccc2c1,11.2 µM (active)
10,CNC(=O)Oc1ccc2c(c1)[C@]1(C)CCN(C)[C@@H]1N2C,3.98 µM (active)
11,NC(N)=N/N=C/c1c(Cl)cccc1Cl,11.2 µM (active)
12,NC(=O)CN1CCCC1=O,inactive
